This is part of a sample that, as a whole, favours compounds with a hit. Of some 83,000 tested, about 20% had one in any assay.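 Step 1: grow cells in 96-well plates. Step 2: add test compound at a single concentration. Step 3: incubate 48 h. Step 4: record percent growth.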 Values without a mark were called inactive. The source made the active and inactive calls. The calls were made as follows: active = growth percent below 10; inactive = the rest.

Data on 40 molecules can be found in PubChem BioAssay (NCI).

The test relates to HL-60(TB) leukemia. Kind of test: NCI-60 one-dose screen, 48 h (100 = growth as untreated, 0 = no growth, -100 = all killed). Conditions: 10 µM unless noted.
For the molecule `Cc1ccc(N)cc1CN1C(=O)c2ccccc2C1=O`, the growth is 107%.

Turning to `COc1cccc(NC(=O)Cn2cc3c(=O)oc4ccccc4c3n2)c1`, the growth was 107%.

For the molecule `N=C(N)c1ccc(-c2ccc(-c3ccccc3)o2)cc1`, the growth is -62% (active).

On to `Clc1ccc(CN2COc3c(ccc4cccnc34)C2)cc1Cl`, for which the growth was -63.5% (active).

Consider `O=C(CCNNC(=O)c1ccncc1)NCc1ccccc1`, for which the growth was 70.1%.

Turning to `CCSc1ccc(C2C(Br)C(=O)N2c2cc(OC)c(OC)c(OC)c2)cc1` (stereo not given), the growth is -9.14% (active).

As for `CCCN1CC(c2ccc(OC)c(OC)c2)=C(c2cn(C(=O)OCC)c3ccccc23)C1=O`, the growth was 33.2%.

For the molecule `O=C(c1ccccc1)N(CCCl)C(=O)N(CCCl)C(=O)c1ccccc1`, the growth was 90.6%.

Turning to `COc1cccc(-c2nc(-c3ccc(NC(=O)OC(C)C)cc3)[nH]c2-c2ccnc(Br)c2)c1`, the growth is -39.9% (active).

For the molecule `O=C(CCCCCCC(=O)Nc1ccc2c(c1)/C(=C/c1ccc[nH]1)C(=O)N2)NO`, the growth is 16.5%.

As for `OCC1OC(n2cnc3c(N/N=C\c4ccccn4)ncnc32)C(O)C1O` (stereo not given), the growth is 6.17% (active).

As for `CCOC(=O)CC1CSC(Nc2ccccc2)=N1` (stereo not given), the growth is 102%.

Consider `O=C(O)c1ccc(-n2cc(/C=N/Nc3ccc(Cl)cc3Cl)c(-c3ccccc3)n2)cc1`, for which the growth is -81.8% (active).

In the case of `COc1ccc(-c2nc3c(c(C)nn3-c3ccc(F)cc3)c(=O)[nH]2)cc1`, the growth was 70%.

In the case of `COc1ccc(Nc2ncnc3c2sc2nc(C)cc(C)c23)cc1`, the growth is 97.9%.

`O=C(Nc1cccc(Cn2c(=O)[nH]c3ccc(Oc4ncccn4)cc3c2=O)c1)c1cccc(Cl)c1`: the growth is 54.1%.

As for `Nc1ccc2c(S(=O)(=O)O)ccc(S(=O)(=O)O)c2c1`, the growth was 76.2%.

On to `C[C@@]1(CO)[C@H](O)CC[C@@]2(C)[C@H]1CC[C@H]1C[C@@H]3C[C@@]12CC[C@@]3(O)COC(=O)CN`, for which the growth is 3.18% (active).

In the case of `CC(C)c1c(C(=O)c2ccccc2)c(-c2ccccc2)c(-c2ccc(F)cc2)n1CC[C@@H](O)C[C@@H](O)CC(=O)O`, the growth was 74%.

For `Cc1ccc(/C=C2/C(=O)Nc3cc(Cl)c(-c4csc(N)n4)cc32)cc1`, the growth was 22.2%.

For `O=C(CSC(=S)N1CCCCC1)Nc1ccccc1`, the growth was 100%.

`Cn1cc(-c2csc(-c3c[nH]c4ccc(F)cc34)n2)c2ccnc(Cl)c21`: the growth is 72%.

As for `CN(CCOc1ccc(C#N)cc1)CCOc1ccc(C#N)cc1`, the growth is 42.4%.

For the molecule `CCCO/N=C/c1ccccn1`, the growth was 94.8%.

Consider `Nc1nc(Nc2ccc(OCc3cccc(F)c3)cc2)c2c(n1)[nH]c1ccc(O)cc12`, for which the growth is -64.8% (active).

Consider `COc1cccc(/C=C2\Oc3cc(OCCCN4CCCC4)ccc3C2=O)c1OC`, for which the growth is 96.3%.

Turning to `CCN(CC)c1cc2oc3cc(N)cc(=N)c-3nc2cc1C`, the growth is -15.2% (active).

For `O=c1[nH][nH]c(=O)c2cc([N+](=O)[O-])ccc12`, the growth is 96.2%.

In the case of `COc1ccc(Oc2[nH]n(C3=Nc4ccccc4Sc4ccccc43)c(=O)c2C#N)cc1`, the growth is 112%.

As to `Oc1ccc(O)cc1`, the growth is 48.4%.

For `Clc1ccc([C@@H]2C[C@@H]3Cc4cc(Br)c5ccccc5c4N2O3)c(Cl)c1`, the growth was 54.3%.

On to `CC(=O)OC/C=C(/C)C[P+](c1ccccc1)(c1ccccc1)c1ccccc1`, for which the growth is 44.9%.

`CCOC(=O)c1ccc(Nc2ncnc3c2cnn3-c2cccc(F)c2)cc1`: the growth is 109%.

Regarding `Cc1cc(C(=O)c2ccccc2)c(C)c2c1[nH]c1ccc(Cl)cc12`, the growth was 1.08% (active).

Turning to `O=C(O)COc1ccc(-c2cssc2=S)cc1`, the growth is 101%.

On to `C[C@H]1[C@H]2C3=CC[C@@H]4[C@@]5(C)C/C(=C/c6ccncc6)C(=O)C(C)(C)[C@@H]5CC[C@@]4(C)[C@]3(C)CC[C@@]2(C(=O)N2CCN(C)CC2)CC[C@@H]1C`, for which the growth was 57.3%.

As to `CCCC(=O)Nc1ccc2c(c1)CN1C(=O)c3ccccc3C1=N2`, the growth is 81.9%.

Consider `Brc1cccc(-c2nc(-c3ccc4c(c3)OCCO4)co2)c1`, for which the growth is 29.1% [25 µM].

For `NC(=O)C1=C[C@H]2[C@H]3C=C[C@@]2(O)C(=O)O[C@@H]3O1`, the growth was 41.6%.

With `NC(=O)NN=C(C1CC1)C1CC1`, the growth was 62.2%.
